Hits are enriched below; roughly 2.9% of the tested compounds scored in any of these assays.
D3 antag = qHTS of D3 Dopamine Receptor Antagonist: qHTS; AID 652054, 2013; D3R cells, DiscoveRx beta-arrestin luminescence, antagonist mode; stronger effect = lower value; 360,000 tested, 2.5% active; max response, negative = inhibition, %; D(3) dopamine receptor (Homo sapiens), P35462; in the data active = max response below about -50%; inconclusive = no clear call, values can overlap the other calls; also: % is scaled to controls: 0 for no effect and ±100 for the full control effect
Target sequence (P35462 whole entry, looked up): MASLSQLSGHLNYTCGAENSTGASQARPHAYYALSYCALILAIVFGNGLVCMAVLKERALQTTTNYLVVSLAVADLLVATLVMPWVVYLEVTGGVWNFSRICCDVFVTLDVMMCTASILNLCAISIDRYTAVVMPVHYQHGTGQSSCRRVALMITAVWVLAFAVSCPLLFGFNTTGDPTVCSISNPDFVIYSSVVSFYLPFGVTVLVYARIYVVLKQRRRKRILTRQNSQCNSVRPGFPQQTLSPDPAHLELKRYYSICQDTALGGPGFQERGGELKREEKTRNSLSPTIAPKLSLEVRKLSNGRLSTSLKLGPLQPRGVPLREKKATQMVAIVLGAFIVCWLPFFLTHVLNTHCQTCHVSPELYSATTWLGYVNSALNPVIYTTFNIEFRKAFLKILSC
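Cells expressing the human receptor were seeded at 1500 cells/well, incubated overnight at 37 degrees C in 5% CO2, then exposed to library compounds with dopamine controls for 90 minutes at 37 degrees C before luminescent detection.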
a7 integrin act = qHTS for Activators of Integrin-Mediated Alleviation for Muscular Dystrophy | alpha7betagal myoblasts, beta-gal FDG fluorescence, 48 h | Potency, µM (series often up to 38.3 µM), without a hit: at the highest dose activation, actives largely listed as activators | 350,000 tested, 0.064% active;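 also: potency is read from the fitted curve at half-maximal effect; 100% = response of the positive control SU9516; nearly all actives have a fitted effect of over 60% in size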
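alpha7betagal+/- myoblasts (passage 13, 250/well) treated 48 h at 37C with compounds at 1:260 dilution of DMSO stock. Lysed, then beta-galactosidase activity read as FDG fluorescence (ex 480/em 540) after 30 min, with pre-read for autofluorescence.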
IDH1 R132H inh = qHTS for Inhibitors of mutant isocitrate dehydrogenase 1 (IDH1): qHTS; Potency, µM (doses to about 76.6 µM), without a hit: at the highest dose activity change, negative = inhibition, usual class: inhibitors; Isocitrate dehydrogenase [NADP] cytoplasmic (Homo sapiens), O75874; 390,000 tested, 0.093% active; IDH1-R132H enzyme, NADPH consumption, diaphorase/resazurin fluorescence; also: potency is read from the fitted curve at half-maximal effect; % is scaled to controls: 0 for no effect and ±100 for the full control effect; nearly all actives have a fitted effect of over 65% in size
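IDH1-R132H (0.5 ug/mL dispensed) in pH 7.5 Tris buffer was preincubated 30 min with compound, then given a substrate mix of 0.016 mM NADPH and 2 mM alpha-KG for 80 min at room temperature; remaining NADPH was read by diaphorase/resazurin fluorescence.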
B2AR arrestin = qHTS assay of beta-arrestin-biased ligands of beta2-adrenergic receptor; Beta-2 adrenergic receptor (Homo sapiens), P07550; beta-arrestin recruitment to beta2AR, cell-based reporter; Potency, µM (doses to about 46.1 µM), for inactives: at the highest dose activation, usual class: activators; 330,000 tested, 0.02% active;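 also: potency is read from the fitted curve at half-maximal effect; 0% = DMSO controls and full agonism = EC100 isoproterenol or metaproterenol; nearly all actives have a fitted effect of over 65% in size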
DRD3 agonist = qHTS of D3 Dopamine Receptor Agonist: qHTS; D3R DiscoveRx beta-arrestin cells, luminescence, 90 min; max activation, %; 410,000 tested, 0.58% active; AID 652048, 2013; in the data active = max activation above about 30%; also: 0% is about no effect
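Agonist mode: compounds and dopamine controls were applied to plated cells for 90 min at 37 degrees C after an overnight attachment at 1500 cells/well. Luminescent read-out followed 30 - 60 minutes at room temperature with DiscoveRx detection reagent.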
* hit, by the source's call; ? = inconclusive; . = no result shown; [ ] = another dose, or the depositor's remark. Unless noted, calls follow the shape of the dose curve; as a rule, active = well fitted curve in the direction sought with a large enough effect; inconclusive = small, poorly fitted or top-dose-only effect, or another doubt; inactive = no such curve, though single readings can be large; an effect the other way counts as inactive or inconclusive.

SMILES	D3 antag	a7 integrin act	IDH1 R132H inh	B2AR arrestin	DRD3 agonist
O=C(NCC(c1ccc2c(c1)OCO2)N1CCN(c2ccccc2)CC1)C(=O)Nc1cccc(F)c1 (configuration not stated)	.	.	-10.6%	.	-0.3
CCOC(=O)c1ccc(NC(=O)C(C)N(c2ccc(OCC)cc2)S(C)(=O)=O)cc1 (configuration not stated)	.	.	7.8%	.	-10.8
COc1ccc(-c2csc(/C(C#N)=C(\O)CSc3nccn3C)n2)cc1OC	-55.1*	-2.5%	8.5%	0.5%	-5.2
CC(=O)c1c(C)[nH]c(C(=O)COC(=O)c2ccc(C)s2)c1C	38.2	0.0%	-2.4%	-0.1%	38.7*
C/C(=N/NC(=O)CN(c1ccccc1)S(=O)(=O)c1ccccc1)c1ccccc1O	-51.7*	-49.7%	-5.5%	-0.3%	-20.6
Cc1ccccc1CN1C(=O)c2ccccc2Sc2ccc(C(=O)NCc3ccccc3)cc21	.	.	37.1%	.	15.7
Clc1ccc2nc(CN3CCCCCC3)cn2c1	-84.8*	-10.8%	0.8%	-0.4%	-5.0
O=C(c1ccc(NC2=NC3CS(=O)(=O)CC3S2)cc1)N1CCN(c2ccccc2F)CC1 (configuration not stated)	-61.0*	-5.4%	-7.5%	-0.7%	-10.2
Clc1ccc(CSC2=NCCCN2)cc1Cl	-57.5*	-43.2%	0.7%	-0.2%	-10.3
Cc1ccc(-n2nnc3c(=O)n(CC(=O)N4CCOCC4)cnc32)cc1	-52.8*	1.8%	11.4%	-0.3%	-7.6
CCNC(=O)C1(C)CCN1CCC(=O)c1ccc(Br)cc1 (configuration not stated)	0.0	.	.	.	73.0*
CCC(C)(C)C1CCc2[nH]nc(C(=O)NC3CCCCC3)c2C1 (configuration not stated)	-62.2*	11.4%	0.5%	0.5%	-44.3
COCC(=O)Nc1nnc(-c2cccs2)s1	-72.4*	?	-2.6%	-0.1%	-3.3
CCOC(=O)c1nnn(-c2nonc2N)c1-c1ccc(Cl)cc1	8.6	-15.8%	-9.6%	0.3%	11.0
OC(COC(c1ccc(Cl)cc1)c1ccc(Cl)cc1)CN1CCc2ccccc2C1 (configuration not stated)	-55.9*	-64.1%	0.0%	-1.5%	-12.8
COc1cccc(-n2c(C)nc3c(cnn3-c3ccc(C)c(C)c3)c2=O)c1	.	.	1.1%	.	8.7
COc1cccc(C(=O)NC2CCCN(C3Cc4ccccc4C3)C2)c1OC (configuration not stated)	-92.6*	6.9%	-15.8%	-0.1%	-3.3
CC(=O)Nc1ccc(S(=O)(=O)N[C@H](C(=O)O)C(C)C)cc1	12.9	-3.6%	4.4%	-0.2%	0.2
Cc1cc(C)c(NC(=O)CSc2ncc3c(n2)-c2cc(Cl)ccc2N(C)S3(=O)=O)c(C)c1	.	.	-12.4%	.	-1.4
CCOc1ccc(Cl)cc1CNCCNCC(C)O (configuration not stated)	-70.9*	-38.2%	4.5%	-0.2%	-32.9
Cc1cccc(C(C)(C)C)c1OCCCCN1CCCC1	-16.6	0.0%	10.5%	-0.1%	-12.9
CC1CCN(S(=O)(=O)c2cc3c4c(c2)C(C)C(=O)N4CCC3)CC1 (configuration not stated)	0.0	7.4%	-7.8%	-0.8%	2.3
COc1cccc(CCNC(=O)c2c(O)nc3ccccn3c2=O)c1	.	.	-5.5%	.	-8.2
COc1ccc(/C=C/C(=O)NCC(=O)N/N=C/c2cc(Br)ccc2OC)cc1	-57.8*	-34.9%	5.8%	0.0%	-39.7
O=C(Oc1cccc(Nc2ncnc3ccccc23)c1)c1ccccc1Cl	-24.1	-11.8%	8.7%	-0.1%	39.7*
CCc1nc2ccc(C(=O)NC3CCN(Cc4ccccc4)CC3)cn2c1N(CC)Cc1cccc(Br)c1	-78.2*	.	.	.	-12.8
Cc1ccccc1NC(=O)CCNC(=O)Cn1ccc2ccccc2c1=O	.	.	9.5%	.	-10.5
Cc1n[nH]c(C)c1Sc1ccccc1[N+](=O)[O-]	12.9	2.3%	3.3%	-0.1%	1.6
CCCn1c2ccccc2c2cnn(CC(=O)NCC3CCN(Cc4ccc(F)cc4)CC3)c(=O)c21	.	.	-7.7%	.	-16.1

Compound activity (PubChem)
